The record followed here is PubChem BioAssay AID588507 (Broad Institute, 2011).

The assay in a line: compound effect on GFP reporter cells – imaging, dry powder samples, counter-screen for PrP inhibitor project, dose response (AID 588507). The following applies: max activity: measured here: maximum activity across titration, at 0.0195 µM.

SMILES strings stand for the structures. Activity calls are given as the source filed them. The rule behind the calls is not given here.

For `COc1cc(SC)ccc1C(=O)Nc1nc2ccccc2[nH]1`, the max activity is 451% and the outcome was inactive.
